Results filed as inconclusive are left out. Where a call stands in place of a potency, no number is given. Values without a mark were called inactive. Calls of active or inactive are those of the source. Calls come from the whole dose curve; as a rule, active = well fitted cell-killing curve with a large enough effect in the repeat runs; inconclusive = weak or mixed curves, or effect the other way; inactive = flat fitted curve, though single readings scatter.
Potency is the fitted concentration of half-maximal effect.

This assay in a line: qHTS assay to identify small molecule agonists of the androgen receptor (AR) signaling pathway in the presence of an antagonist - cell viability counter screen (AID 1259379). Note: nearly all actives have a fitted effect of over 25% in size. The following applies: MDA-kb2 viability, CellTiter-Fluor, 16 h; series mostly up to 92.4 µM. An excerpt: National Center for Advancing Translational Sciences [NCATS]
NIH Chemical Genomics Center [NCGC]
U.S. Environmental Protection Agency [EPA]
National Institutes of Environmental Health Sciences [NIEHS]
National Toxicology Program [NTP]
U.S. Food and Drug Administration [FDA]
Androgen receptor (AR) is an important member of nuclear receptor family. Its signaling plays a critical role in AR-dependent prostate cancer and other androgen related diseases. Considerable attention has been given in the past decades to develop methods to study and screen for the environmental chemicals that have the potential to interfere with metabolic homeostasis, reproduction, developmental and behavioral functions. Therefore AR binding assay for screening against androgen agonists and antagonists can be used to identify potential endocrine disruptors.
MDA-kb2 cells (from ATCC, deposited by Wilson et al.) are human breast carcinoma cells that were stably transfected with a luciferase reporter gene under control of the MMTV promoter that contains response elements for both androgen receptor (AR) and glucocorticoid receptor (GR). This particular screening for measuring luciferase reporter gene activity using MDA-kb2 cells against Tox21 10K library compounds is a confirmation study on agonist mode screening in the presence of AR-antagonist compound (Nilutamide) at 3.0uM final concentration. The cytotoxicity of the compounds was tested in parallel by measuring the cell viability using CellTiter-Fluor assay system (Promega, Madison, WI) in the same wells.
Tox21 Assay Protocol Summary:
MDA-kb2 cells (cells cultured without CO2) were dispensed at 3,000 cells/well in 4uL of culture medium into white wall/solid-bottom 1536-well plates (Corning Life Sciences, Corning, NY) using a Multidrop Combi (Thermo Fisher Scientific Inc., Waltham, MA) dispenser. The assay plates were incubated at 37C and 0% CO2 for 5hr. One uL of 3.0uM (final concentration) Nilutamide or assay buffer was added using two separate tips of Flying Reagent Dispenser (FRD, Aurora Discovery, San Diego, CA). Then 23nL of compounds dissolved in DMSO at 15 concentrations and positive controls were transferred to the assay plates using a Pintool station (Wako, San Diego, CA). The assay plates were incubated at 37C and 0% CO2 for 16 hr. After 15hr incubation at 37C, 1uL/well CellTiter-Fluor reagent (Promega Corporation) was added to each well of the assay plates using FRD. After 1hr incubation at 37C and 0% CO2, the fluorescence signal was measured using a ViewLux plate reader (PerkinElmer, Shelton, CT).
On the technique in general: qHTS replaces the single test concentration by a dilution series.
As to `O=C(O)C(S)C(S)C(=O)O` (stereo not given), the Potency entry was “inactive”. The same measure, in the same setting: the result for `CCOC(=O)C(O)c1ccccc1` (stereo not given) reads “inactive”; that for `CCCCCCCCCCCCCCOS(=O)(=O)O`, “inactive”. On the same count and under the same terms, the result for `CN1CCC(=C2c3ccccc3Sc3ccccc32)CC1` reads “inactive”; that for `Nc1cc(C(=O)O)c(O)c(S(=O)(=O)O)c1`, “inactive”. Turning to `CN(C)c1ccc(CCO)cc1`, the Potency entry is “inactive”.

Turning to `Nc1c(CC(=O)O)cccc1C(=O)c1ccc(Br)cc1`, the Potency entry is “inactive”.

On to `O=C(O)CNCC(=O)O`, for which the activity change, negative = cytotoxicity is -0.627% [at 8.39 µM]. As to `C=C(C)C(=O)OCC`, the Potency result is “inactive”.

In the case of `CC(=O)[O][Al]`, the Potency entry is “inactive”. The same measure, in the same setting: the result for `CCCCCCCC/C=C\CCCCCCCC(=O)OCC` reads “inactive”.

Consider `C[C@@H]1C[C@H]2[C@@H]3CCC4=CC(=O)C=C[C@]4(C)[C@@]3(F)[C@@H](O)C[C@]2(C)[C@@]1(O)C(=O)COC(=O)c1ccncc1`, for which the Potency entry was “inactive”. Same read-out and setting: the result for `CCOC(=O)c1cccnc1` reads “inactive”; that for `CCCCCCCCO[C@@H]1O[C@H](CO)[C@@H](O)[C@H](O)[C@H]1O`, “inactive”. Still for that read-out and setting: the result for `CN1CCC(N(Cc2cccs2)c2ccccc2)CC1` reads “inactive”. Turning to `Nc1cccc(S(=O)(=O)c2cccc(N)c2)c1`, the Potency result is “inactive”.

Consider `COc1ccc(S(=O)(=O)N2C(=O)[C@@](c3ccccc3OC)(N3C[C@H](O)C[C@H]3C(=O)N(C)C)c3cc(Cl)ccc32)c(OC)c1`, for which the Potency was 54.5 µM (active).

Regarding `CCCCC(CC)COC(=O)COc1ccc(Cl)cc1Cl` (stereo not given), the Potency entry was “inactive”. The same measure, in the same setting: the value for `C#CCN(C)CCCOc1ccc(Cl)cc1Cl` was “inactive”; that for `CC1=CCCC(C)(C)C12CCC(C)O2` (stereo not given) was “inactive”; that for `CC/C=C\CCOC(=O)CC` was “inactive”. Still for that read-out and setting: the value for `Cc1ccccc1S(=O)(=O)O` was “inactive”.

Consider `Cc1cc(C(=O)O)ccc1[N+](=O)[O-]`, for which the Potency result is “inactive”. For the molecule `CCCCC(=O)OCC(=O)[C@H]1[C@H](C)C[C@H]2[C@@H]3C[C@H](F)C4=CC(=O)C=C[C@]4(C)[C@@]3(F)[C@@H](O)C[C@@]21C`, the Potency entry is “inactive”.

Take `Brc1c2ccccc2cc2ccccc12`: the Potency result is “inactive”.

For the molecule `COc1ccc(C(=O)c2ccc(OC)cc2O)c(O)c1`, the Potency result is “inactive”.

For `CCCNCC(O)COc1ccccc1C(=O)CCc1ccccc1` (stereo not given), the Potency entry is “inactive”. Still for that read-out and setting: the value for `O=C1CCC(=O)O1` was “inactive”; that for `OC[C@H]1O[C@@H](OCCc2ccc(O)cc2)[C@H](O)[C@@H](O)[C@@H]1O` was “inactive”; that for `O=C(O)c1ccccc1Cl` was “inactive”. Still for that read-out and setting: the value for `CCCCc1nc2cccnc2n1Cc1ccc(-c2ccccc2-c2nnn[nH]2)cc1` was “inactive”; that for `CCN(CC)c1ccc(C(=C2C=CC(=[N+](CC)CC)C=C2)c2cc(S(=O)(=O)O)ccc2S(=O)(=O)[O-])cc1` was 26.6 µM (active). Same read-out and setting: the result for `CCN(CC)CCNC(=O)c1cc(Br)c(N)cc1OC` reads “inactive”; that for `N=c1ccn2c(n1)O[C@H]1[C@H](O)[C@@H](CO)O[C@H]12`, “inactive”.

In the case of `C=C1[C@H]2CC[C@@H]3[C@H]2C(C)(C)CCC[C@]13C`, the Potency entry is “inactive”. Same read-out and setting: the value for `CC(C)(COC(=O)c1ccccc1)COC(=O)c1ccccc1` was “inactive”; that for `O=C(O)c1ccc(S(=O)(=O)O)cc1C(=O)O` was “inactive”; that for `C[N+]1(C)CCC(OC(=O)C(O)(c2ccccc2)C2CCCC2)C1` (stereo not given) was “inactive”.

As for `OCCNCc1ccccc1`, the Potency entry was “inactive”. On the same count and under the same terms, the value for `O=C(Nc1ccc(S(=O)(=O)N2CCOCC2)cc1)c1cc(Cl)ccc1NS(=O)(=O)c1ccc(Cl)s1` was “inactive”.

These data come from PubChem BioAssay (Tox21).
